Measured values taken from PubChem BioAssay (Tox21).
Where “and” joins values, the source holds several entries; their conditions need not be identical. Equal values may be shown once. Inconclusive results are not listed. Entries that show only a call come without a potency. Some compounds were tested as several samples or in several runs, with calls that do not always agree. Calls of active or inactive are those of the source. Calls come from the whole dose curve; as a rule, active = well fitted curve in the direction sought with a large enough effect in the repeat runs; inconclusive = weak or mixed curves; inactive = no such curve, though single readings can be large; an effect the other way counts as inactive or inconclusive.

Experiments:
[1] = A CellTox Green Cytotoxicity Assay to monitor cytotoxicity in HEK293 cells - 40 hour (AID 1224871); note: nearly all actives have a fitted effect of over 45% in size; note: potency is the fitted concentration of half-maximal effect
In short: (§1)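 Fluorescence intensity, read at 0, 8, 16, 24, 32 and 40 h of compound treatment, reflected dye binding to DNA of dead HEK293 cells; compounds (23 nL, DMSO) were added 5 h after plating cells with reagent.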

[2] = qHTS RealTime-Glo MT Cell Viability Assay in HEK293 cells - 16 hour (AID 1224872); note: nearly all actives have a fitted effect of over 50% in size; note: potency is the fitted concentration of half-maximal effect
In short: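 Cells + reagent dispensed (600 cells/well, HEK293) → 5 h at 37 C/5% CO2 → 23 nL compound in DMSO pinned → 40 h at 37 C → luminescence read at 0, 8, 16, 24, 32, 40 h.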

[3] = qHTS RealTime-Glo MT Cell Viability Assay in HepG2 cells - 8 hour (AID 1224873); note: nearly all actives have a fitted effect of over 55% in size; note: potency is the fitted concentration of half-maximal effect
In short: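 Real-time viability: cells seeded at 600 per well together with NanoLuc and cell-permeant prosubstrate, compounds added after 5 h incubation. Luminescence tracked at 0, 8, 16, 24, 32 and 40 h of exposure.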

[4] = qHTS RealTime-Glo MT Cell Viability Assay in HEK293 cells - 40 hour (AID 1224874); details: RealTime-Glo luminescence; max response: stronger effect = lower value; note: nearly all actives have a fitted effect of over 50% in size; note: potency is the fitted concentration of half-maximal effect
In short: (§2)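 Viable HEK293 cells reduce a cell-permeant prosubstrate; the product diffuses out and is consumed by NanoLuc in the medium to give light. Compounds went in after a 5 h incubation and plates were read over the treatment course.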

[5] = A CellTox Green Cytotoxicity Assay to monitor cytotoxicity in HEK293 cells - 24 hour (AID 1224875); note: nearly all actives have a fitted effect of over 45% in size; note: potency is the fitted concentration of half-maximal effect
In short: as §1

[6] = A CellTox Green Cytotoxicity Assay to monitor cytotoxicity in HepG2 cells - 16 hour (AID 1224876); note: nearly all actives have a fitted effect of over 45% in size; note: potency is the fitted concentration of half-maximal effect
In short: (§3)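 Using 1536-well format, dye-containing HepG2 suspension was seeded, allowed 5 h at 37 C/5% CO2, dosed by pintool with compounds, positive and negative controls, and imaged for fluorescence across 40 h.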

[7] = qHTS RealTime-Glo MT Cell Viability Assay in HepG2 cells - 32 hour (AID 1224877); note: nearly all actives have a fitted effect of over 55% in size; note: potency is the fitted concentration of half-maximal effect
In short: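 Real-time, nonlytic viability: 600 HepG2 cells/well mixed with NanoLuc enzyme plus prosubstrate; 5 h settle, compound (DMSO) added by pintool; luminescence monitored over 40 h at 37 C.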

[8] = A CellTox Green Cytotoxicity Assay to monitor cytotoxicity in HepG2 cells - 24 hour (AID 1224878); note: nearly all actives have a fitted effect of over 45% in size; note: potency is the fitted concentration of half-maximal effect
In short: as §3

[9] = A CellTox Green Cytotoxicity Assay to monitor cytotoxicity in HepG2 cells - 40 hour (AID 1224879); note: nearly all actives have a fitted effect of over 40% in size; note: potency is the fitted concentration of half-maximal effect
In short: as §3

[10] = qHTS RealTime-Glo MT Cell Viability Assay in HEK293 cells - 0 hour (AID 1224880)
In short: as §2

| Compound | Potency [1] | Potency [2] | Potency [3] | max response [4] | Potency [5] | Potency [6] | Potency [7] | Potency [8] | Potency [9] | outcome [10] | Potency [4] |
| --- | --- | --- | --- | --- | --- | --- | --- | --- | --- | --- | --- |
| CN[C@@H](C)[C@H](O)c1ccccc1 | inactive | inactive | inactive | 1.2% (inactive) | inactive | inactive | inactive | inactive | inactive | inactive | – |
| CCCCCCCCn1sccc1=O | 55.1 µM (active) and 20.4 µM (active) | 13.8 µM (active) and 14.5 µM (active) | 43.7 µM (active) and 16.2 µM (active) | – | 55.1 µM (active) and 40.8 µM (active) | 55.1 µM (active) and 25.7 µM (active) | 43.7 µM (active) and 16.2 µM (active) | 49.1 µM (active) and 25.7 µM (active) | 43.7 µM (active) and 20.4 µM (active) | – | 11 µM (active) and 12.9 µM (active) |
| Cc1ccccc1 | inactive | inactive | inactive | 11.7% (inactive) | inactive | inactive | inactive | inactive | inactive | – | – |
| CCSCc1ccccc1OC(=O)NC | inactive | inactive | inactive | -1.43% (inactive) | inactive | inactive | inactive | inactive | inactive | – | – |
| O=C(O)C(F)(F)C(F)(F)C(F)(F)C(F)(F)C(F)(F)F | inactive | inactive | inactive | -1.16% (inactive) | inactive | inactive | inactive | inactive | inactive | – | – |
| C[N+](C)(C)CC1CO1 (centres undefined) | inactive | inactive | inactive | 5.73% (inactive) | inactive | inactive | inactive | inactive | inactive | inactive | – |
| O=C(N/N=C/c1ccc([N+](=O)[O-])o1)c1cc([N+](=O)[O-])cc([N+](=O)[O-])c1O | inactive | inactive | inactive | 8.45% (inactive) | inactive | inactive | inactive | inactive | inactive | inactive | – |
| C[Si](Cn1cncn1)(c1ccc(F)cc1)c1ccc(F)cc1 | 54.9 µM (active) | 40.2 µM (active) and 21.9 µM (active) | inactive | – | inactive | 50.6 µM (active) and inactive | inactive | 50.6 µM (active) | 50.6 µM (active) and 49 µM (active) | – | 25.4 µM (active) and 21.9 µM (active) |
| CC(CC(C(N)=O)(c1ccccc1)c1ccccc1)N(C)C (centres undefined) | inactive | inactive | inactive | 3.65% (inactive) | inactive | inactive | inactive | inactive | inactive | inactive | – |
| N#CC1(N=NC2(C#N)CCCCC2)CCCCC1 | inactive | inactive | inactive | -7.83% (inactive) | inactive | inactive | inactive | inactive | inactive | – | – |
| CCOC(C(=O)OCCN(C)C)(c1ccccc1)c1ccccc1 | inactive | inactive | inactive | -21.4% (inactive) | inactive | inactive | inactive | inactive | inactive | inactive | – |
| C=CC(=O)NC(C)(C)CC(C)=O | inactive | inactive | inactive | 3.92% (inactive) | inactive | inactive | inactive | inactive | inactive | – | – |
| O=C(N[C@H]1CN2CCC1CC2)c1ccc2c(c1)OCCO2 | inactive | inactive | inactive | 0.421% (inactive) | inactive | inactive | inactive | inactive | inactive | inactive | – |
| CCNC(=O)NC(=O)/C(C#N)=N/OC | inactive | inactive | inactive | 18.1% (inactive) | inactive | inactive | inactive | inactive | inactive | inactive | – |
| O=[N+]([O-])O[C@H]1CO[C@H]2[C@@H]1OC[C@H]2O[N+](=O)[O-] | inactive | inactive | inactive | 6.05% (inactive) | inactive | inactive | inactive | inactive | inactive | – | – |
| N#CC(C#N)=Cc1ccc(O)c(O)c1 | inactive | inactive | inactive | -6.83% (inactive) | inactive | inactive | inactive | inactive | inactive | – | – |
| CC(C)CCCCCCCOC(=O)c1ccccc1C(=O)OCCCCCCCC(C)C | inactive | inactive | inactive | 11.2% (inactive) | inactive | inactive | inactive | inactive | inactive | inactive | – |
| CCOC(=O)NC(O)C(Cl)(Cl)Cl (centres undefined) | inactive | inactive | inactive | 7.58% (inactive) | inactive | inactive | inactive | inactive | inactive | – | – |
| CCN(C(C)=O)c1cccc(-c2ccnc3c(C#N)cnn23)c1 | inactive | inactive | inactive | -13.6% (inactive) | inactive | inactive | inactive | inactive | inactive | inactive | – |
| CN(C1CCCCC1)C1CCCCC1 | inactive | inactive | inactive | -2.03% (inactive) | inactive | inactive | inactive | inactive | inactive | – | – |
| CC(Oc1cccc(Cl)c1)C(=O)O (centres undefined) | inactive | inactive | inactive | 9.01% (inactive) | inactive | inactive | inactive | inactive | inactive | – | – |
| CCC1(CCC(C)C)C(=O)NC(=O)NC1=O | inactive | inactive | inactive | -4.01% (inactive) | inactive | inactive | inactive | inactive | inactive | – | – |

| Compound | Potency [1] | Potency [2] | Potency [3] | max response [4] | Potency [5] | Potency [6] | Potency [7] | Potency [8] | Potency [9] | outcome [10] | Potency [4] |
| --- | --- | --- | --- | --- | --- | --- | --- | --- | --- | --- | --- |
| O=C(O)c1ccc(=O)[nH]c1 | inactive | inactive | inactive | 5.8% (inactive) | inactive | inactive | inactive | inactive | inactive | – | – |
| CC(C)(C)NCC(O)c1cc(Cl)c(N)c(C(F)(F)F)c1 (centres undefined) | inactive | inactive | inactive | 3.67% (inactive) | inactive | inactive | inactive | inactive | inactive | inactive | – |
| CC(C)(c1ccccc1)c1cc(-n2nc3ccccc3n2)c(O)c(C(C)(C)c2ccccc2)c1 | inactive | inactive | inactive | 12.9% (inactive) | inactive | inactive | inactive | inactive | inactive | inactive | – |
| Nc1cc(Cl)cc(C(=O)O)c1Cl | inactive | inactive | inactive | 1.89% (inactive) and 6.4% (inactive) | inactive | inactive | inactive | inactive | inactive | – | – |
| OCCCl | inactive | inactive | inactive | 0.0487% (inactive) | inactive | inactive | inactive | inactive | inactive | inactive | – |
| CCOC(=O)C1OC1(C)c1ccccc1 (centres undefined) | inactive | inactive | inactive | 0.105% (inactive) and 2.55% (inactive) | inactive | inactive | inactive | inactive | inactive | – | – |
| c1ccc2sc(SNC3CCCCC3)nc2c1 | inactive | inactive | inactive | -0.932% (inactive) and 2.76% (inactive) | inactive | inactive | inactive | inactive | inactive | – | – |
| CC(Oc1cc(Cl)c(Cl)cc1Cl)C(=O)O (centres undefined) | inactive | inactive | inactive | 3.67% (inactive) | inactive | inactive | inactive | inactive | inactive | – | – |
| O=S(=O)(c1ccccc1)c1ccccc1 | inactive | inactive | inactive | 1.49% (inactive) | inactive | inactive | inactive | inactive | inactive | inactive | – |
| O=CC=O | inactive | inactive | inactive | 2.31% (inactive) | inactive | inactive | inactive | inactive | inactive | inactive | – |
| CCCSP(=S)(OCC)Oc1ccc(SC)cc1 (centres undefined) | inactive | inactive | inactive | 3.34% (inactive) | inactive | inactive | inactive | inactive | inactive | – | – |
| Cc1ccc(N)c(C)c1 | inactive | inactive | inactive | 4.9% (inactive) and -12.6% (inactive) | inactive | inactive | inactive | inactive | inactive | inactive | – |
| O=C(Cc1ccccc1)OCCc1ccccc1 | inactive | inactive | inactive | 2.91% (inactive) | inactive | inactive | inactive | inactive | inactive | inactive | – |
| NCCc1cc(O)c(O)cc1O | inactive | inactive | inactive | -1.21% (inactive) | inactive | inactive | inactive | inactive | inactive | inactive | – |
| CCc1cnc(C2=NC(C)(C(C)C)C(=O)N2)c(C(=O)O)c1 (centres undefined) | inactive | inactive | inactive | 1.73% (inactive) and 22.4% (inactive) | inactive | inactive | inactive | inactive | inactive | inactive | – |
| CC(C)(C)CC(C)(C)c1ccc(O)cc1 | 30.9 µM (active) and 21.3 µM (active) | 12.3 µM (active) | 21.9 µM (active) | -17% (inactive) | 13.8 µM (active) and 21.3 µM (active) | 27.5 µM (active) and 10.7 µM (active) | 43.6 µM (active) and inactive | 19.5 µM (active) and 13.4 µM (active) | 17.4 µM (active) and 15.1 µM (active) | – | – |
| COc1ccc(C(O)(c2cncnc2)C2CC2)cc1 (centres undefined) | inactive | inactive | inactive | 0.605% (inactive) | inactive | inactive | inactive | inactive | inactive | – | – |
| Cc1cccc(C)c1NC1=NCCCS1 | inactive | inactive | inactive | 0.136% (inactive) | inactive | inactive | inactive | inactive | inactive | inactive | – |
| SCc1ccccc1 | inactive | inactive | inactive | 5.57% (inactive) | inactive | inactive | inactive | inactive | inactive | inactive | – |
| NC(=O)CF | inactive | inactive | inactive | -4.69% (inactive) | inactive | inactive | inactive | inactive | inactive | inactive | – |
| FC(Cl)(Cl)C(F)(Cl)Cl | inactive | inactive | inactive | -10.6% (inactive) | inactive | inactive | inactive | inactive | inactive | inactive | – |
| CC(=O)OC(c1ccccc1)C(Cl)(Cl)Cl (centres undefined) | 19.5 µM (active) | inactive | inactive | -15.9% (inactive) | 19.5 µM (active) | 21.9 µM (active) | inactive | 21.9 µM (active) | 21.9 µM (active) | inactive | – |
